A selection: hits, their analogues and other compounds. The true share with any hit is near 2.9%.
pPAFAH FP inh = pPAFAH enzyme inhibitors, primary screen, biochemical, fluorescence polarization, human | Platelet-activating factor acetylhydrolase (Homo sapiens), Q13093 | recombinant pPAFAH, FP-rhodamine probe fluorescence polarization | inhibition, % at 3.39 µM | 1.5% of 330,000 active | AID 463082, 2010;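 active means inhibition above the mean inhibition across the screen plus 3 SD, cut at about 25% in these data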;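 further: inhibitors block binding of the rhodamine activity-based probe so polarization drops; 0% = enzyme with DMSO and 100% = wells lacking pPAFAH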
Target sequence (Q13093 whole entry, looked up): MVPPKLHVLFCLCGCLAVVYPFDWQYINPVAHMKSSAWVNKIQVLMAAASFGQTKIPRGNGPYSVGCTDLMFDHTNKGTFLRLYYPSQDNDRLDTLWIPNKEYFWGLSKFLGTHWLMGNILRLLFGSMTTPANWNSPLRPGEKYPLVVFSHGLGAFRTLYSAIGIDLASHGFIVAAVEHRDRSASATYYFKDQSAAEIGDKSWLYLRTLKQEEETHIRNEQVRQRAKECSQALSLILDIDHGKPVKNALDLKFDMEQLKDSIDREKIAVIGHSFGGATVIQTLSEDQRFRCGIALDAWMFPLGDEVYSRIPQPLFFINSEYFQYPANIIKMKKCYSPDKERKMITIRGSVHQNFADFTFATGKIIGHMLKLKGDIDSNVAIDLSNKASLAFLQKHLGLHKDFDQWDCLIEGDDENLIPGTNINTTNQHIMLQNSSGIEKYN
PAFAH1B3 FP inh = PAFAH1B3 enzyme inhibitors, primary screen, biochemical, fluorescence polarization, human | AID 492972, 2010 | recombinant PAFAH1B3, FP-rhodamine probe | Platelet-activating factor acetylhydrolase IB subunit alpha1 (Homo sapiens), Q15102 | inhibition, % at 3.39 µM | 0.28% of 340,000 active;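 active means inhibition above the screen-wide average of all tested compounds plus 3 SD, cut at about 25% in these data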;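 further: 0% = enzyme with DMSO only and 100% = wells lacking PAFAH1B3 protein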
PME-1 primary = PME-1 inhibitors via competitive probe labeling, primary screen, biochemical, fluorescence polarization, FP-Rh probe, HTS; 0.53% of 320,000 active; Protein phosphatase methylesterase 1 (Homo sapiens), Q9Y570; inhibition, % at 5.9 µM; recombinant PME-1;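 active means inhibition above the campaign mean of all compounds plus 3 SD, cut at about 26% in these data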;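 further: competitive labeling of PME-1 active site by serine hydrolase directed probe; 0% = PME-1 with DMSO and 100% = wells lacking PME-1 enzyme; inhibitors block probe labeling so polarization falls and inhibition rises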
Fam108B counter = mouse Fam108B serine hydrolase inhibitors, primary screen, counter-screen for RBBP9 inhibitor project, biochemical, fluorescence polarization | recombinant Fam108B, FP-Rh probe fluorescence polarization | inhibition, % at 9.51 µM | 0.33% of 300,000 active;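 active means inhibition above the screen mean inhibition plus 3 SD, computed separately per campaign, cut at about 18% in these data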;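 further: inhibitors lower polarization as less probe binds the enzyme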
PAFAH1B2 inh = PAFAH1B2 enzyme inhibitors, primary screen, biochemical, fluorescence polarization, human; inhibition, % at 3.39 µM; recombinant PAFAH1B2, FP-rhodamine activity probe; AID 492953, 2010; 1.2% of 340,000 active; Platelet-activating factor acetylhydrolase IB subunit alpha2 (Homo sapiens), P68402;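 active means inhibition above the mean of all tested compounds plus 3 SD, cut at about 24% in these data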;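 further: 0% = enzyme with DMSO and 100% = wells lacking PAFAH1B2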
PAFAH2 FP inh = PAFAH2 enzyme inhibitors, primary screen, biochemical, fluorescence polarization, human; Platelet-activating factor acetylhydrolase 2, cytoplasmic (Homo sapiens), Q99487; recombinant PAFAH2, FP-rhodamine activity probe; inhibition, % at 3.39 µM; 0.99% of 340,000 active; AID 492956, 2010;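 active means inhibition above the mean over all tested compounds plus 3 SD, cut at about 30% in these data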;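 further: inhibitors block probe labeling of enzyme so polarization drops; 0% = enzyme with DMSO and 100% = wells lacking PAFAH2 protein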
Active calls of the source: *; nt = no result given.

SMILES	pPAFAH FP inh	PAFAH1B3 FP inh	PME-1 primary	Fam108B counter	PAFAH1B2 inh	PAFAH2 FP inh
CC(=O)c1ccc(NC(=O)C2CCCN(S(=O)(=O)c3cccc4nonc34)C2)cc1 (stereo not drawn)	-2	7	-1	4	29*	-2
Cn1nnnc1Sc1ncnc2scc(-c3ccc(F)cc3)c12	29*	1	0	-3	-7	-15
N#Cc1c(NC(=O)Cn2nc(C(F)(F)F)c3c2CCCC3)sc2c1CCC2	1	0	-3	-3	1	-3
Cc1ccccc1NC(=O)C(Cc1ccccc1)n1cccc1 (stereo not drawn)	6	-3	5	-2	1	-2
OCCN(Cc1ccccc1)CC(O)COc1ccc(-c2ccccc2)cc1 (stereo not drawn)	9	0	-4	2	2	8
CC(C)=NNc1nc2sc3c(c2c(=O)[nH]1)CC(C)(C)OC3	5	-2	36*	-4	1	2
CCc1ccc(/C=C2\SC(=S)N(CCCC(=O)Nc3ccccc3C(=O)O)C2=O)cc1	-4	-2	-3	-2	55*	31*
CN(C)c1cccc(C(=O)OCC(=O)Nc2ccccc2-c2ccccc2)c1	6	0	6	4	-2	3
Cc1ccc(-n2nc3cc(C)c(N)cc3n2)cc1	1	10	1	5	-2	-4
CCN(CC)P(=O)(Nc1cccc(C(F)(F)F)c1)c1ccc(N(C)C)cc1NC(=O)c1ccco1 (stereo not drawn)	7	13	-1	-1	3	-2
CC(C)(C)c1ccc(C2=CC(c3ccccc3F)n3ncnc3N2)cc1 (stereo not drawn)	24	16	0	2	48*	1
Cc1cc(C(=O)OCC(=O)NNC(=O)c2cccs2)ccc1[N+](=O)[O-]	21	7	0	1	-4	5
Nc1ncc(Br)cc1S(=O)(=O)NCCC(=O)NCCc1ccc(Cl)cc1	5	2	1	3	26*	2
COc1cccc(NC(=O)CSc2nc3c(c(-c4ccco4)c2C#N)CCCC3)c1	3	-4	5	-3	-3	-6
O=C1CSC(c2ccc(Cl)cc2)N1c1cccnc1 (stereo not drawn)	0	5	1	2	25*	7
CCc1ccc(-c2nc(CSCC(=O)N3CCN(c4ccccn4)CC3)c(C)o2)cc1	8	3	7	0	44*	-1
O=C(c1ccc(S(=O)(=O)Nc2ccccc2F)cc1)N1CCN(c2ccccn2)CC1	3	5	nt	nt	2	-2
CCC(=O)NC(c1ccc(Cl)cc1Cl)c1ccc2cccnc2c1O (stereo not drawn)	27*	14	-1	0	0	6
O=C(/C=C/c1ccccc1Cl)NC(=S)Nc1ccccc1C(=O)NC1CCCCC1	-1	8	-2	1	3	4
O=C(CCSCCC(=O)NCc1ccc(F)cc1)NCc1ccc(F)cc1	8	3	2	-5	-1	-12
COc1ccc(CCNC(=O)Cn2nc([N+](=O)[O-])c(Br)c2C)cc1OC	-4	-2	-6	2	0	1
C=CCN1C(=O)C(Cc2ccc(OC)cc2)S/C1=N/N=C/c1ccco1 (stereo not drawn)	28*	0	-4	2	0	-4
COC(=O)c1ccccc1NC(NC(=O)c1ccco1)C(=O)c1ccccc1 (stereo not drawn)	1	8	-4	1	3	2
Cc1ccc(C(=O)O/N=C(\N)Cc2cccs2)c(Cl)c1	12	1	4	0	5	35*
O=S(=O)(O)c1cc(OS(=O)(=O)c2ccccc2)cc2ccccc12	-3	7	2	-3	30*	3
NC(=O)CSc1nnc(NC(=O)C23CC4CC(CC(C4)C2)C3)s1	8	3	-7	-2	28*	8
COc1ccc(-c2cc(C(F)(F)F)n3nc(C(=O)N4CCCCC4)cc3n2)cc1OC	-1	4	-10	3	2	4
CCCSc1nsc(NC(=O)CCC)n1	31*	-1	-1	-2	9	-5
COc1cccc(NC(=O)CN(C)C(=O)c2ccc(NS(=O)(=O)c3ccc(F)cc3)cc2)c1	4	7	0	nt	1	4

Screening data (PubChem)
